Consider seven targets from the supplement of paper PMC10849652.

What all share (experiment): log2 fold change, soluble protein after heating vs DMSO (PISA); higher = thermal stabilisation; K562 cells, 10 uM, 30 min; active = over 0.2 and 3.5 SD of the protein, either way, in both replicates (recomputed)
Compound in one experiment: C1COCCN1CCN2C3=CC=CC=C3N=C2NC(=O)C4=CC(=CC=C4)[N+](=O)[O-] [IRAK-1-4 Inhibitor I]
Put shortly: (§1)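 Values are thermal stability changes relative to control samples and are taken from duplicates. They are stated as log2 fold changes. Before quantification by TMTpro 16plex LC-MS/MS with equalised channel sums, K562 cells at 2×10^6 cells/mL were treated with 10 μM compound for 30 min, heated in aliquots for 3 min across 48°C-58°C, pooled, extracted in PBS with 0.5% NP-40 at 4°C, and centrifuged at 21,000xg for 90 min to give the soluble supernatant.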

Compound in a further experiment: C=CC(=O)N1CCC[C@@H](n2nc(-c3ccc(Oc4ccccc4)cc3)c3c(N)ncnc32)C1 [ibrutinib]
Put shortly:
as §1

Compound in experiment [1]: CC(=O)c1cnc2ccc(-c3cc(Cl)c(O)c(Cl)c3)nc2c1N[C@H]1CC[C@H](CN(C)C)CC1
Put shortly: as §1

Compound in the next experiment: CC(C)(C)Cn1c(N)nc2ccc(-c3[nH]c(C(C)(C)C)nc3-c3ccc(F)cc3)nc21 [ralimetinib]
Put shortly:
as §1

Compound in experiment [2]: CC(C)(O)CC(=O)NCCn1ccc2ncnc(Nc3ccc(Oc4cccc(C(F)(F)F)c4)c(Cl)c3)c21
Put shortly:
as §1

Compound in experiment [3]: CC(C)C1=C2N=C(C=C(N2N=C1)NCC3=CC=CC=C3)NCCCCCCN
Put shortly: as §1

Compound in experiment [4]: CC(C)C[C@@H](C=O)NC(=O)[C@H](CC(C)C)NC(=O)[C@H](CC(C)C)NC(=O)OCc1ccccc1
Put shortly:
as §1

Compound in a further experiment: CC(C)N(C[C@H]1O[C@@H](n2cnc3c(N)ncnc32)[C@H](O)[C@@H]1O)[C@H]1C[C@@H](CCc2nc3cc(C(C)(C)C)ccc3[nH]2)C1 [pinometostat]
Put shortly: as §1

Compound in experiment [5]: CC1=C(C(CC(=O)N1)C2=CC=C(C=C2)C(F)(F)F)C(=O)NC3=C(C=C4C(=C3)C=NN4)F
Put shortly: as §1

Compound in experiment [6]: CC1=C(C2=C(C=C1)C(=O)C3=CC=CC=C3N2CCCN)C
Put shortly: as §1

Compound in experiment [7]: CC1=C(C=C(C=C1)NC(=O)C2=CC(=CC=C2)C(C)(C)C#N)NC3=CC4=C(C=C3)N=CN(C4=O)C
Put shortly: as §1

Compound in experiment [8]: CC1=C(C=C(C=C1)NC(=O)C2=CC(=CC=C2)N(C)C)NC(=O)C3=CC=C(C=C3)O
Put shortly: as §1

Compound in experiment [9]: CC1=CC=C(C=C1)SC2=C3C=C(SC3=CN=C2)C(=O)N
Put shortly: as §1

Compound in experiment [10]: CC1=NC(=CC=C1)C2=C(N=C(N2)C(C)(C)C)C3=CC4=NC=CN=C4C=C3
Put shortly:
as §1

Compound in another experiment: CCCCN(Cc1ccc(C(=O)NO)cc1)C(=O)Nc1ccccc1 [Nexturastat A]
Put shortly:
as §1

Compound in another experiment: CCCS(=O)(=O)Nc1ccc(F)c(C(=O)c2c[nH]c3ncc(-c4ccc(Cl)cc4)cc23)c1F [vemurafenib]
Put shortly:
as §1

Compound in experiment [11]: CCCS(=O)(=O)Nc1ccc(F)c(C(=O)c2c[nH]c3ncc(Cl)cc23)c1F
Put shortly: as §1

Compound in experiment [12]: CCCc1cc(C)[nH]c(=O)c1CNC(=O)c1cc(-c2ccnc(N3CCN(C)CC3)c2)cc2c1cnn2C(C)C
Put shortly:
as §1

Compound in another experiment: CCN(CC)Cc1ccc2cc(COC(=O)Nc3ccc(C(=O)NO)cc3)ccc2c1 [givinostat]
Put shortly: as §1

Compound in the next experiment: CCN(CCCOc1ccc2c(Nc3cc(CC(=O)Nc4cccc(F)c4)[nH]n3)ncnc2c1)CCOP(=O)(O)O [barasertib]
Put shortly: as §1

Targets with a hit are over-represented here; the source holds about 7,900 in all. About 0.6% of all pairs of compound and target were hits. A number with no mark means an inactive call.

Sequence of UniProt Q9H269 (Q9H269 whole entry, looked up): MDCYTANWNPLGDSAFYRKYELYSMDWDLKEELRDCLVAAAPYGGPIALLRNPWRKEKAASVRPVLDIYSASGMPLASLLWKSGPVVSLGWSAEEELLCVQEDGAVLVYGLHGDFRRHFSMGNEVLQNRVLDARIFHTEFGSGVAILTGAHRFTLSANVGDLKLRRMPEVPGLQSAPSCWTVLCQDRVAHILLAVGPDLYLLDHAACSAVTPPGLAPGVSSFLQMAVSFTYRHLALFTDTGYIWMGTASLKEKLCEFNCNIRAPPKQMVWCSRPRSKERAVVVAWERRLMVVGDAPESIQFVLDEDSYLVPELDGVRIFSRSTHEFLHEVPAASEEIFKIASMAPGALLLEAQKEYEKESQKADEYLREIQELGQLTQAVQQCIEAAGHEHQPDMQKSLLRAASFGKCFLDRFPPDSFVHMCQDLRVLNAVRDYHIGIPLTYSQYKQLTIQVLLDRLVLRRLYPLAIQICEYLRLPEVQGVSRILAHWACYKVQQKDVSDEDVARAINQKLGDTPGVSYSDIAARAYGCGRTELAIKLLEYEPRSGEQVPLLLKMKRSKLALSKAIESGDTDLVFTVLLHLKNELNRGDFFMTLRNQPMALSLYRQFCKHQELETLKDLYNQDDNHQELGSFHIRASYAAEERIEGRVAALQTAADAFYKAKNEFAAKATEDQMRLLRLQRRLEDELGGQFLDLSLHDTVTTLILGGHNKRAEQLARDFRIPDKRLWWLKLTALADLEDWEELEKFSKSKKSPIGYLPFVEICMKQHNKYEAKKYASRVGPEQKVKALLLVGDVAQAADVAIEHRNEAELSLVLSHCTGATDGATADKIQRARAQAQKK
Sequence of UniProt P0CG48 (P0CG48 whole entry, looked up): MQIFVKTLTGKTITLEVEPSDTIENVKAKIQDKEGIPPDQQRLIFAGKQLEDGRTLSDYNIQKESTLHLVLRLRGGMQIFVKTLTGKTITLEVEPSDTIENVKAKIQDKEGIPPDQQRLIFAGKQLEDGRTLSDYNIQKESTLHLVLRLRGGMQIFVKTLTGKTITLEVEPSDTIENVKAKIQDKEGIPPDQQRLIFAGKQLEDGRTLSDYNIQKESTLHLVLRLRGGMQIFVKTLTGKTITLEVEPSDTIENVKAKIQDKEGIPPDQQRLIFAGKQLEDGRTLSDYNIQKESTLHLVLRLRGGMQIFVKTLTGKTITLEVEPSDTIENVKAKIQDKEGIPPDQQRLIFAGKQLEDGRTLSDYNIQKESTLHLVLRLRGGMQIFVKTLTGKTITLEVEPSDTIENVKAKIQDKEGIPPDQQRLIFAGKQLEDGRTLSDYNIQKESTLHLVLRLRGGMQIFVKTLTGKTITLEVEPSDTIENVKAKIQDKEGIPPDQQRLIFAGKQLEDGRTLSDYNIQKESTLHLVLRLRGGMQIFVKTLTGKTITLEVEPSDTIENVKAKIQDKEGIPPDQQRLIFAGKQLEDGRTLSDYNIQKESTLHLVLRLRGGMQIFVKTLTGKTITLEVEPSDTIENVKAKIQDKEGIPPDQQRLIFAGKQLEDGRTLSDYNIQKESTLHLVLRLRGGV
Sequence of UniProt Q99757 (Q99757 whole entry, looked up): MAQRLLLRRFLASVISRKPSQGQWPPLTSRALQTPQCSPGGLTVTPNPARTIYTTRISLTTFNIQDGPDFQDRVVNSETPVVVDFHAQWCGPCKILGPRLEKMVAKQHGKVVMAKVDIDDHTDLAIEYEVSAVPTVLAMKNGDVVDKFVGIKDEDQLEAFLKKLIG
Sequence of UniProt P26368 (P26368 whole entry, looked up): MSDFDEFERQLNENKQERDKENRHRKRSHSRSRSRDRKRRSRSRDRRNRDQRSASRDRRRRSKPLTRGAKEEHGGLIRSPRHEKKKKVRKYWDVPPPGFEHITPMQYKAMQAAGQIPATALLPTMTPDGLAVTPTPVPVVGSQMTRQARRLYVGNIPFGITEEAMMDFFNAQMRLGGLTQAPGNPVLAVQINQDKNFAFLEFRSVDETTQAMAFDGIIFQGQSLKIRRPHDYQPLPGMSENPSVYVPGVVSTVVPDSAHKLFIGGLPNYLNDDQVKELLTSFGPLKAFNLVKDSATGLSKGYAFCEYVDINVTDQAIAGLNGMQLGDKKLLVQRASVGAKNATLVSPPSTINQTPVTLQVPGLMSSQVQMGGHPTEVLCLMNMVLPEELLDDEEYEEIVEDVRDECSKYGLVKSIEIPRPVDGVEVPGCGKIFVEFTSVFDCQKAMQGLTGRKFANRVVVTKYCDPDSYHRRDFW
Sequence of UniProt Q93009 (Q93009 whole entry, looked up): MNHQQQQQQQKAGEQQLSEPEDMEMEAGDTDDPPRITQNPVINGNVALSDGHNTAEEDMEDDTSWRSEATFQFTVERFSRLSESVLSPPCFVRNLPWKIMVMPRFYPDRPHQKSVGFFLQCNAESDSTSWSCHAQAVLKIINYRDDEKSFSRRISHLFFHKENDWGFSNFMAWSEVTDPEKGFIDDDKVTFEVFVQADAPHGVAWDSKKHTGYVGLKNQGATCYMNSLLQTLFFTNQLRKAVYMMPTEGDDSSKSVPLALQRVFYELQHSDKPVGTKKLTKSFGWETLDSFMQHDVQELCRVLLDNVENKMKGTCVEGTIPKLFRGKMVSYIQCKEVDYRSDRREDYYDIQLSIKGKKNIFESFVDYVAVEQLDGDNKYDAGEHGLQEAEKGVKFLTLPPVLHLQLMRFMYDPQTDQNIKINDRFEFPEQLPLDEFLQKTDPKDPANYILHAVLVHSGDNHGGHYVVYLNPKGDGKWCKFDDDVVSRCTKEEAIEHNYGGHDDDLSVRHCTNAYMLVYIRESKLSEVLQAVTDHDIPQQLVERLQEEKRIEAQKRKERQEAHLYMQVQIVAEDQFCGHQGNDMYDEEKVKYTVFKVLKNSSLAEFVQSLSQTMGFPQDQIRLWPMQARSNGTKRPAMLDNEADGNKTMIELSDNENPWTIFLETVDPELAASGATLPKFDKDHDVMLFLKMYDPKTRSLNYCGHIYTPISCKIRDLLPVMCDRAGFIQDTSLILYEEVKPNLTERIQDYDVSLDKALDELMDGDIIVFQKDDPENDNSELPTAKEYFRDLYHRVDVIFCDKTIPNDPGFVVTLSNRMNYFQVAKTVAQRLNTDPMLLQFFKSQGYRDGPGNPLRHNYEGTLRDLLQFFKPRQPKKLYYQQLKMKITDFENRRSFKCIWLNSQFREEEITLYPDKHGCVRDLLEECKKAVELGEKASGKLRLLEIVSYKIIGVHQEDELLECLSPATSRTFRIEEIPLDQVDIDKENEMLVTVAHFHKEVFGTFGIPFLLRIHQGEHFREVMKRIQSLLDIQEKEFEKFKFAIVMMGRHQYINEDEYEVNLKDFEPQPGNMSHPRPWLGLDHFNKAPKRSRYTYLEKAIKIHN
Sequence of UniProt O43156 (O43156 whole entry, looked up): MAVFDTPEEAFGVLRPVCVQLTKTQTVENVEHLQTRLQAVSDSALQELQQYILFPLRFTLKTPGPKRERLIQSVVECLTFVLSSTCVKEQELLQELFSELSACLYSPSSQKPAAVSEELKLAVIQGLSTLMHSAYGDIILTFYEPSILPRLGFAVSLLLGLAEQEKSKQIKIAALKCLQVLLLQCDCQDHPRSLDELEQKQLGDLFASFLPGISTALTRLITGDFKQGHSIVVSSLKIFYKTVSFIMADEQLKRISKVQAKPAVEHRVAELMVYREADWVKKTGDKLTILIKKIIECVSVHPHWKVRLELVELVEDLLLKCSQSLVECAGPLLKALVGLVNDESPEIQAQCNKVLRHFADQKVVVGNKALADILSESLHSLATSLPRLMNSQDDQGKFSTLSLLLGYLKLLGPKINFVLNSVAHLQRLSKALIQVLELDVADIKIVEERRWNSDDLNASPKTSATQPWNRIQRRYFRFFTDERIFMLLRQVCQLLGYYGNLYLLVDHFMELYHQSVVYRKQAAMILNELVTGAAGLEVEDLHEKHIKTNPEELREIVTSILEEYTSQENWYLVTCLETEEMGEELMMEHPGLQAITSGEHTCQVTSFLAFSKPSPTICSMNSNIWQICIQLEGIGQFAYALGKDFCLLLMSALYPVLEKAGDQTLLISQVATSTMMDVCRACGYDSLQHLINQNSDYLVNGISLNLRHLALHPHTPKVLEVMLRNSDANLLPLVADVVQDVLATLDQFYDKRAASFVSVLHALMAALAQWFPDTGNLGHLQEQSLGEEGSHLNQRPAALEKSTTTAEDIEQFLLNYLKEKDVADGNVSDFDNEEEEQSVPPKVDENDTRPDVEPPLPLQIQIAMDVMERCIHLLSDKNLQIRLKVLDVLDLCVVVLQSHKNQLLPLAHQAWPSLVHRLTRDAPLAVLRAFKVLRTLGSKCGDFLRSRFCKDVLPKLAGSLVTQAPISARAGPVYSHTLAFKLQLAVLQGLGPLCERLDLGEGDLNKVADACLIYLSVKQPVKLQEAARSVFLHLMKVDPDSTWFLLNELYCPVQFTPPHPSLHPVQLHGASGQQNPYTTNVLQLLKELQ

VPS16 (UniProt Q9H269): the log2 fold change with IRAK-1-4 Inhibitor I was 0.028; in the experiment with ibrutinib it was -0.073; in experiment [1], -0.02; with ralimetinib, 0.043; in experiment [2], -0.154; in experiment [3] it was -0.29. Moreover, the log2 fold change in [4] was -0.035; in the experiment with pinometostat it was 0.1; in experiment [5], 0.006; in [6] it was 0.061; in experiment [7], 0.023; in experiment [8], 0.011. For the same target, the log2 fold change in [9] is 0.032; in experiment [10], -0.013; in the experiment with Nexturastat A, 0.038; with vemurafenib, 0.017; in [11], 0.109; in experiment [12], 0. In addition, the log2 fold change in the experiment with givinostat was 0.075; with barasertib, -0.086.
Regarding U2AF2 (UniProt P26368), the log2 fold change was -0.069 with IRAK-1-4 Inhibitor I; 0.029 with ibrutinib; -0.313 (active) in experiment [1]; 0.03 with ralimetinib; -0.011 in experiment [2]; -0.102 in experiment [3]. In addition, the log2 fold change in [4] was 0.028; in the experiment with pinometostat it was 0.03; in experiment [5], -0.04; in experiment [6], 0.192; in experiment [7], -0.076; in experiment [8], 0.005. Moreover, the log2 fold change was -0.066 in [9]; 0.047 in experiment [10]; -0.048 with Nexturastat A; 0.031 in the experiment with vemurafenib; 0.001 in [11]; -0.028 in [12]. In addition, the log2 fold change with givinostat is 0.002; with barasertib, -0.015.
Take WDR61 (UniProt Q9GZS3): the log2 fold change is 0.037 in the experiment with IRAK-1-4 Inhibitor I; -0.015 with ibrutinib; -0.057 in experiment [1]; -0.049 with ralimetinib; 0.008 in experiment [2]; -0.016 in experiment [3]. Besides, the log2 fold change in experiment [4] is -0.009; with pinometostat it was 0.028; in experiment [5], 0.013; in [6], 0.004; in [7], -0.026; in experiment [8], 0.024. Also, the log2 fold change in experiment [9] was 0.001; in [10] it was -0.027; with Nexturastat A it was -0.035; in the experiment with vemurafenib it was -0.072; in [11], -0.115; in [12] it was -0.02. For the same target, the log2 fold change is 0.026 in the experiment with givinostat and 0.038 with barasertib.
As for TTI1 (UniProt O43156), the log2 fold change was -0.012 with IRAK-1-4 Inhibitor I; 0.009 in the experiment with ibrutinib; -0.065 in [1]; 0.1 in the experiment with ralimetinib; -0.113 in experiment [2]; -0.059 in [3]. Moreover, the log2 fold change in experiment [4] was 0.016; with pinometostat, 0.13; in experiment [5], -0.011; in experiment [6], 0.074; in [7] it was 0.147; in [8], -0.027. Moreover, the log2 fold change in experiment [9] is 0.086; in [10], -0.026; with Nexturastat A, 0.02; with vemurafenib, 0.082; in experiment [11] it was 0.095; in [12], -0.016. For the same target, the figures for the log2 fold change in the experiment with givinostat and with barasertib were 0.135 and 0.068, respectively.
For the target USP7 (UniProt Q93009), the log2 fold change with IRAK-1-4 Inhibitor I is -0.102; with ibrutinib it was -0.021; in experiment [1], -0.078; with ralimetinib it was 0; in [2], -0.172; in [3], -0.198. Further, the log2 fold change was 0.012 in experiment [4]; 0.024 with pinometostat; 0 in experiment [5]; 0.17 in [6]; 0.054 in experiment [7]; -0.046 in experiment [8]. Further, the log2 fold change was 0.007 in experiment [9]; 0.012 in experiment [10]; 0.015 in the experiment with Nexturastat A; 0.036 in the experiment with vemurafenib; 0.068 in [11]; 0 in [12]. The log2 fold change with givinostat was 0.083; in the experiment with barasertib, 0.073.
As to TXN2 (UniProt Q99757), the log2 fold change with IRAK-1-4 Inhibitor I is 0.081; with ibrutinib it was 0.021; in [1] it was 0.072; with ralimetinib, -0.093; in experiment [2] it was 0.079; in experiment [3] it was 0.086. Moreover, the log2 fold change is -0.029 in experiment [4]; -0.048 with pinometostat; 0.086 in experiment [5]; 0.041 in experiment [6]; -0.05 in experiment [7]; -0.018 in experiment [8]. Also, the log2 fold change is -0.009 in [9]; 0.036 in experiment [10]; 0.093 with Nexturastat A; 0.006 with vemurafenib; -0.048 in experiment [11]; 0.095 in experiment [12]. Also, the log2 fold change was -0.046 in the experiment with givinostat and 0.009 with barasertib.
Take UBC (UniProt P0CG48): the log2 fold change is 0.022 in the experiment with IRAK-1-4 Inhibitor I; 0.027 in the experiment with ibrutinib; 0.033 in [1]; -0.064 with ralimetinib; 0.008 in experiment [2]; 0.167 in experiment [3]. The log2 fold change is 0.296 (active) in [4]; 0.042 in the experiment with pinometostat; -0.018 in [5]; 0.281 (active) in experiment [6]; 0.007 in experiment [7]; -0.091 in experiment [8]. Further, the log2 fold change in [9] was -0.001; in experiment [10] it was -0.032; with Nexturastat A, 0.151; with vemurafenib it was -0.016; in [11], -0.08; in [12], -0.017. The log2 fold change is 0.028 in the experiment with givinostat and -0.018 with barasertib.
